This is an account of results in PubChem BioAssay AID1832 (Broad Institute, 2009).

Among all 300,000 compounds or so, about 1,100 (0.37%) were called active.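 Rule for the calls: active = inhibition past about -25% in most replicates, and total fluorescence under double the plate's negative control median (limit read from the data); inconclusive = replicates evenly split on the limit, or fluorescence at least double controls; inactive = too little inhibition in most replicates.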 This excerpt belongs to a sample that is enriched for actives.

The target of this assay is Zinc finger protein mex-5 (Caenorhabditis elegans) (UniProt Q9XUB2). In words: MEX-5 zinc finger RNA-binding disruptors – biochemical, C. elegans, fluorescence polarization, MLPCN library, primary screen (AID 1832).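 Note: 0% = DMSO and -100% = 5 µM competing unlabeled TCR2 RNA.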 The settings on record: MEX-5/FITC-TCR2 RNA binding, at 10 µM, active compounds read low.
Chain of Zinc finger protein mex-5 (Caenorhabditis elegans) (Q9XUB2 whole entry, looked up): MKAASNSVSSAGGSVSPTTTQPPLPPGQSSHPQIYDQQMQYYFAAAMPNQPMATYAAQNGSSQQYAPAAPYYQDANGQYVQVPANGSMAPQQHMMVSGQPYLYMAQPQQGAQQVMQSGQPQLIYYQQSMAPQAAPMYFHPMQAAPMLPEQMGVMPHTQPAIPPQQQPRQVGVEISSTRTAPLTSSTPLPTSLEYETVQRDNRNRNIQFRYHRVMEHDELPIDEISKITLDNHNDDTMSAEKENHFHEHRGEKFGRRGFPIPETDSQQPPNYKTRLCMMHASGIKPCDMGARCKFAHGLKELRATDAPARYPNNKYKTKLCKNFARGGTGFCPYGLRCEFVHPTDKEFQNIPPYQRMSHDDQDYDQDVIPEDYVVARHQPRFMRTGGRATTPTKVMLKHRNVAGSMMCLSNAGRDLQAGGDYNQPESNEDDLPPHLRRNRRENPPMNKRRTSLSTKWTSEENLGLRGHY
Consider `C=CCOc1ccc(/C=C2/C(=O)ON=C2C)cc1OCC`, for which the activity score (negative = inhibition of binding) was -10.9% (inactive).
Then `NC(=O)Cc1ccc2sc(-c3ccccc3)nc2c1`, with -1.64% (inactive); and `O=C(NCc1ccc2c(c1)OCO2)C(=O)NCC1OCCN1S(=O)(=O)c1ccc(F)cc1` (configuration not stated), with -0.888% (inactive); and `Cc1ccc(-c2nn(-c3ccccc3)cc2/C=C2\SC(=S)N(CCCCCC(=O)O)C2=O)o1`, with -7.25% (inactive).
Then `COc1cccc(NC(=O)C(=O)c2cn(CC(=O)N3CCOCC3)c3ccccc23)c1`, with -27.9% (active); and `O=c1[nH]c(CN2CCOCC2)nc2scc(-c3ccccc3)c12`, with 1.42% (inactive); and `O=C1N/C(=C/c2cccn2-c2ccccc2)C(=O)N1c1cccc(Cl)c1`, with 3.72% (inactive).
As for `CCn1c(/C=C/c2ccc([N+](=O)[O-])o2)nc2ccccc2c1=O`, the activity score (negative = inhibition of binding) was -34.2% (active).
Take `COc1cc(S(=O)(=O)N2CCN=C2c2ccccc2)ccc1Cl`: the activity score (negative = inhibition of binding) was 3.19% (inactive).
In the case of `O=C1c2ccccc2C(Nc2ccc3c(c2)OCCO3)N1Cc1ccco1` (configuration not stated), the activity score (negative = inhibition of binding) was -1.03% (inactive).
Then `COc1ncnc2c1N=C1CC(C)(C)CC(N)=C1S2`, with -36.1% (active); and `CCCCCCn1c(CN2CCCC(C)C2)nc2c1c(=O)n(C)c(=O)n2C` (configuration not stated), with -0.485% (inactive); and `O=C(C1=C(O)C(=O)N(Cc2ccccc2)C1c1cccnc1)c1ccco1` (configuration not stated), with -1.21% (inactive).
The value for `CCc1ccc(CNC(=O)C2CCN(c3nnc(C)c4c(C)n(-c5ccc(C)cc5)nc34)CC2)cc1` was -2.92% (inactive); that for `CCCn1nc(C(=O)Nc2ccc3nc(C)sc3c2)c2ccccc2c1=O` was -34.8% (active).
Then `Cc1cccc(N=Nc2c(C)[nH]n(-c3ccccc3)c2=O)c1`, with -1.5% (inactive); and `Fc1ccc(/C=N/Nc2nc(-c3cccnc3)nc3ccccc23)cc1`, with 4.03% (inactive); and `CNC(=O)/C(C#N)=C/c1c(F)cccc1Cl`, with 0.288% (inactive).
As for `COc1ccc(CNC(=O)C(Cc2ccccc2)n2cccc2)cc1` (configuration not stated), the activity score (negative = inhibition of binding) is 2.2% (inactive).
The value for `O=C(C1=C(O)C(=O)N(c2ncccn2)C1c1cccs1)c1ccco1` (configuration not stated) was -42.2% (active); that for `CCOCCCNC(=S)Nc1ccc2nc(N3CCN(CC)CC3)cc(C)c2c1` was 2.27% (inactive); that for `C=CCOc1ccccc1NC(=O)CN1C(=O)CNC1=O` was 1.49% (inactive).
Then `COc1cccc(-c2nc(CS(=O)CC(=O)NCc3ccc(F)cc3)c(C)o2)c1` (configuration not stated), with 0.156% (inactive); and `CC1(C)Cc2nc3sc4c(SCC(=O)NC(c5ccccc5)c5ccccc5)ncnc4c3cc2CO1`, with -0.0678% (inactive).
Then `Clc1cc(-c2ccc(/C=N/n3cnnc3)o2)ccc1Br`, with -34% (active).
As to `CC(=O)Nc1ccc(Nc2nc3c(S(=O)(=O)c4ccc(C)c(C)c4)nnn3c3ccccc23)cc1`, the activity score (negative = inhibition of binding) is -3.46% (inactive).
On to `CCOc1ncccc1C(=O)NCCc1ccc(OC)cc1`, for which the activity score (negative = inhibition of binding) is -0.435% (inactive).
For the molecule `CSc1ncc(C(=O)NCCCc2ccccc2)c(C)n1`, the activity score (negative = inhibition of binding) was -2.7% (inactive).
Then `Brc1cc(/C=N/n2cnnc2)oc1Br`, with 0.986% (inactive); and `CCCn1c(O)c(CN2CCCC(C)C2)c(C)c(C#N)c1=O` (configuration not stated), with -33.7% (active).
The value for `CCCn1nc(C(=O)NNC(=O)CSCC(=O)Nc2cc(C)on2)c2ccccc2c1=O` was -9.23% (inactive); that for `O=c1ccc(-c2ccc(S(=O)(=O)Nc3ccccc3)o2)n[nH]1` was 1.3% (inactive); that for `Oc1ccc(-c2onc3ccc(Cl)cc23)cc1` was -1.78% (inactive).
Then `Cc1cc2oc3ccc(NCCC4CCCN4C)cc3c(=O)c2cc1C` (configuration not stated), with -10.1% (inactive); and `Cc1c(NC(=O)c2cccnc2)c(=O)n(-c2ccccc2)n1C`, with 0.492% (inactive).
As for `COc1ccc2c(C)c(CCC(=O)NC3CC3)c(=O)oc2c1C`, the activity score (negative = inhibition of binding) was -3.04% (inactive).
The value for `O=C(Nc1ccc(OC(F)(F)F)cc1)c1ccc2c(c1)no[n+]2[O-]` was -2.46% (inactive).
`CN1C(=O)c2cccc3c(N)ccc(c23)C1=O`: the activity score (negative = inhibition of binding) was -51.4% (active).
With `COc1cc2c(cc1/C=C1/NC(=O)N(c3ccccc3)C1=O)OCO2`, the activity score (negative = inhibition of binding) was -27% (active).
As for `CCOC(=O)C(Cc1ccccc1)NC(=O)CCC(=O)c1ccc(OC)cc1` (configuration not stated), the activity score (negative = inhibition of binding) is -0.523% (inactive).
Turning to `CCOc1ccc(C(=O)NC2CCN(CC(=O)NCc3cccs3)CC2)cc1`, the activity score (negative = inhibition of binding) is -1.2% (inactive).
As for `COc1ccc(CC(=O)Nc2c(C(N)=O)oc3ccccc23)cc1`, the activity score (negative = inhibition of binding) was 0.725% (inactive).
For `NS(=O)(=O)c1ccc(N=Nc2c(O)[nH]c3ccc(Br)cc23)cc1`, the activity score (negative = inhibition of binding) was -2.29% (inactive).
Take `CCOc1ccc(C2=CC(c3ccccc3)n3ncnc3N2)cc1` (configuration not stated): the activity score (negative = inhibition of binding) was 0.973% (inactive).
Then `Cc1cccc(N=Nc2c(O)[nH]c3ccc(F)cc23)c1`, with -37.8% (active).
On to `Cc1cc(C(=O)Nc2c(C)n(C)n(-c3ccccc3)c2=O)cs1`, for which the activity score (negative = inhibition of binding) is 2.16% (inactive).
Consider `COc1ccccc1OCCOc1ccc(/C=C2\C(=N)N3N=C(C)SC3=NC2=O)cc1`, for which the activity score (negative = inhibition of binding) is 0.998% (inactive).
As for `CCOC(=O)c1sc2nc(C)[nH]c(=O)c2c1C`, the activity score (negative = inhibition of binding) was -1.49% (inactive).
Take `O=C(NCC1CCCO1)C1CCN(C2CCN(C(=O)C3CCCCC3)CC2)CC1` (configuration not stated): the activity score (negative = inhibition of binding) is -0.223% (inactive).
The value for `O=C(COc1ccc(Cl)cc1Cl)N/N=C/c1ccccn1` was 4.25% (inactive); that for `COCCn1c(N)c(N(Cc2ccccc2)C(=O)C2CCCCC2)c(=O)[nH]c1=O` was 1.74% (inactive).
Turning to `CCCc1nnc(NC(=O)CCC(=O)N2CCN(S(=O)(=O)c3ccc(OC)cc3)CC2)s1`, the activity score (negative = inhibition of binding) is 2.03% (inactive).
Take `Cc1ccc2c(c1)C(c1ccccc1)N(C(=O)c1ccc(F)cc1)CC(=O)N2` (configuration not stated): the activity score (negative = inhibition of binding) is -0.463% (inactive).
Then `C/[N+]([O-])=C\c1ccc([N+](=O)[O-])o1`, with -3.97% (inactive); and `COc1ccc(NS(=O)(=O)c2cccc3nsnc23)cc1Cl`, with 1.95% (inactive).
For the molecule `Cc1ccc(/C=C/C(=O)Nc2ccc([N+](=O)[O-])c(NC(=O)/C=C/c3ccc(C)o3)c2)o1`, the activity score (negative = inhibition of binding) is 1.59% (inactive).
The value for `COc1ccc(-c2nc(CS(=O)CC(=O)NCc3ccccn3)c(C)o2)cc1` (configuration not stated) was -66% (active); that for `O=C(O)CCn1cc(/C=C/C(=O)c2ccc(Cl)cc2)c(-c2cccc(Br)c2)n1` was -3.47% (inactive); that for `COC(C(=O)NCc1ccccc1C)c1ccccc1` (configuration not stated) was -0.406% (inactive).
Turning to `O=C1Cc2ccccc2Sc2ccc(Cl)cc21`, the activity score (negative = inhibition of binding) was -1.6% (inactive).
`CC(=O)n1c(C=Nc2ccccc2)c(O)c2ccccc21`: the activity score (negative = inhibition of binding) is -52.6% (active).
The value for `Cc1ccc(Cn2c(=N)c(S(=O)(=O)c3ccc(C)cc3)cc3c(=O)n4ccccc4nc32)cc1` was 6.5% (inactive); that for `C=CCn1cc(Cl)cc(C(=O)Nc2ccccc2)c1=O` was -0.689% (inactive); that for `Cc1ccc(NC(=O)CSc2sc3c(O)cc(=O)[nH]c3c2C#N)cc1C` was -1.19% (inactive).
Then `Cc1cc(=O)n2nc(N3CCCC(C(=O)NCc4cccc(Cl)c4)C3)sc2n1` (configuration not stated), with 0.58% (inactive).
Turning to `COc1ccc(CNC(=O)c2cc3c(=O)n4ccccc4nc3n(CC3CCCO3)c2=N)cc1` (configuration not stated), the activity score (negative = inhibition of binding) is -4.96% (inactive).
The value for `O=C(Nc1cccc2c1N(C(=O)c1ccco1)CCC2)c1ccco1` was -0.00473% (inactive); that for `CC(C)(C)OC(=O)N1CCC(C(=O)NNC(=O)c2ccc(Cl)cc2Cl)CC1` was 0.105% (inactive).
For the molecule `COCC(=O)N=Nc1c(O)[nH]c2ccccc12`, the activity score (negative = inhibition of binding) was -1.5% (inactive).
Turning to `O=C(COC(=O)CCc1c[nH]c(=O)[nH]1)Nc1ccccc1Cl`, the activity score (negative = inhibition of binding) is -36.5% (active).
The value for `COc1cccc(NC(=O)CS(=O)(=O)c2cn(CC(=O)N3CCOCC3)c3ccccc23)c1` was -1.81% (inactive); that for `COc1ccc(/C=C/C(=O)c2ccc(NS(=O)(=O)c3ccc(C)cc3)cc2)cc1O` was -0.65% (inactive).
The value for `NC(=O)c1oc2ccccc2c1NC(=O)Cc1ccccc1` was -2.66% (inactive); that for `COC(=O)NNC1=CC(=O)CC(C)(C)C1` was -6.29% (inactive).
As to `CCOc1ccc(N=Cc2c(O)n(-c3cccc(C)n3)c(=O)c3ccccc23)cc1`, the activity score (negative = inhibition of binding) was -1.96% (inactive).
Then `Cc1cccc(NC(=O)COC(=O)CCc2ccccc2)c1C`, with 0.968% (inactive); and `Cc1c(NC(=O)c2coc(=O)c(Br)c2)c(=O)n(-c2ccccc2)n1C`, with -44.8% (active); and `COC(=O)c1ccc(COc2ccc(/C=C/C(=O)c3ccc(OC)c(CSCC(=O)O)c3)cc2OC)cc1`, with -5.72% (inactive).
The value for `CSc1nc(C)nc(C2CC2)c1C#N` was 0.165% (inactive).
Then `CN1C(=O)/C(=C\c2ccc(-c3ccccc3)o2)SC1=S`, with -2.67% (inactive).
On to `O=C(Nc1c2c(nn1-c1cccc(Cl)c1)CS(=O)(=O)C2)c1cccs1`, for which the activity score (negative = inhibition of binding) was -4.55% (inactive).
Then `O=C(NCCCN1CCOCC1)C1CCCN(S(=O)(=O)N2CCCCC2)C1` (configuration not stated), with 0.135% (inactive); and `CC(C)Cc1nnc(NC(=O)CCc2ccccc2)s1`, with -0.0404% (inactive).
The value for `Cc1ccc(O)c(CCc2ccccc2)n1` was -3.03% (inactive); that for `Cc1nn(C(C)C(=O)N2CCOCC2)c(=O)c2nn(-c3ccccc3)c(C)c12` (configuration not stated) was -34.7% (active).
The value for `COc1ccc(NC(=O)CCn2ccnc2)c(OC)c1` was -0.322% (inactive).
`CC(C)NC(=S)Nc1cccc2cnccc12`: the activity score (negative = inhibition of binding) is 0.93% (inactive).
Take `CN1c2ccc(C=O)c3c(C=O)ccc(c23)N(C)C1(C)C`: the activity score (negative = inhibition of binding) is -35.3% (active).
On to `CCCCn1c(N)c(N(Cc2ccccc2OC)C(=O)COc2cc(C)ccc2Cl)c(=O)[nH]c1=O`, for which the activity score (negative = inhibition of binding) was -0.677% (inactive).
Then `COc1cc(/C=C2/C(=O)ON=C2C)ccc1OCc1ccccc1F`, with -63.3% (active); and `COc1ccc(C(=O)O/N=C(\N)c2ccccn2)cc1[N+](=O)[O-]`, with -0.00548% (inactive); and `COc1ccc(OC)c(-n2cc3c(=O)n(C)c(=O)n(C)c3c2)c1`, with -2.26% (inactive).
